# Reference: PubChem BioAssay (NCATS)
# Results filed as inconclusive are left out. A number with no mark means an inactive call. Calls of active or inactive are those of the source. Calls follow the shape of the full dose curve; tested in HEK293 reporter line.
# Test: qHTS for Inhibitors of the Functional Ribonucleoprotein Complex (vRNP) of Lassa (LASV) Arenavirus: Viability assay - alamar blue signal for LASV Primary Screen (AID 1347083)
# Conditions: cell viability, alamar blue fluorescence (LASV minigenome counter-screen); series mostly up to 57.5 µM; activity change, negative = reduced viability: at the top concentration
# % is scaled to controls: 0 for no effect and ±100 for the full control effect.
# Also: nearly all actives have a fitted effect of over 80% in size.
SMILES,Potency,"activity change, negative = reduced viability"
Cc1cccc(C)c1NC(=O)C(C)N (centres undefined),inactive,
CC(=O)OCC(=O)Nc1cc(C#N)cc(NC(=O)COC(C)=O)c1Cl,,-0.848%
CNC(=O)Oc1ccc2c(c1)[C@]1(C)CCN(C)[C@@H]1N2C,inactive,
Cc1cc(C(C)(C)C)c(O)c(C)c1CC1=NCCN1,inactive,
C[C@]12C=CC(=O)C=C1CC[C@H]1[C@@H]3C[C@@H](O)[C@](O)(C(=O)CO)[C@@]3(C)C[C@H](O)[C@@]12F,inactive,
COc1cc([C@H]2Oc3cc([C@H]4Oc5cc(O)cc(O)c5C(=O)[C@@H]4O)ccc3O[C@@H]2CO)ccc1O,,1%
Cl/C(=C\n1cncn1)c1ccc(Cl)cc1Cl,,14.2%
Cc1c(N(C)C)c(=O)n(-c2ccccc2)n1C,,2.74%
CC1=C(C(=O)O)N2C(=O)[C@@H](NC(=O)[C@H](N)C3=CCC=CC3)[C@H]2SC1,inactive,
Cc1cc(=O)oc2cc(O)ccc12,inactive,
NC(=O)C(=O)N/N=C/c1ccc([N+](=O)[O-])o1,,-7.69%
CC(=O)[C@@]1(O)CC[C@H]2[C@@H]3C[C@H](C)C4=CC(=O)CC[C@]4(C)[C@H]3CC[C@@]21C,,11.3%
CC(=O)NC(Cc1ccccc1)C(=O)O (centres undefined),,-13.4%
CCC(C)(C)c1ccc(CC(C)CN2C[C@@H](C)O[C@@H](C)C2)cc1 (some centres undefined),inactive,
C=C1C(=C/C=C2\CCC[C@]3(C)[C@@H]([C@H](C)/C=C/[C@@H](O)C4CC4)CC[C@@H]23)C[C@@H](O)C[C@@H]1O,,-3.47%
Cc1cc(NC(=O)C2=C(O)c3ccccc3S(=O)(=O)N2C)no1,,-3.51%
CCOC(=O)OC(C)OC(=O)[C@@H]1N2C(=O)[C@@H](NC(=O)[C@H](N)c3ccccc3)[C@H]2SC1(C)C (some centres undefined),,4.97%
Cc1cccc(CN2CCN(C(c3ccccc3)c3ccc(Cl)cc3)CC2)c1 (centres undefined),inactive,
Brc1c(NC2=NCCN2)ccc2nccnc12,inactive,

# Test: qHTS for Inhibitors of the Functional Ribonucleoprotein Complex (vRNP) of Lymphocytic Choriomeningitis Arenaviruses (LCMV): Viability assay - alamar blue signal for LCMV Primary Screen (AID 1347085)
# Conditions: alamar blue viability counter-screen, LCMV vRNP screen cells; series mostly up to 57.5 µM; activity change, negative = lower viability: at the top concentration
SMILES,Potency,"activity change, negative = lower viability"
CCCCCN(CCCCC)C(=O)C(CCC(=O)O)NC(=O)c1ccc(Cl)c(Cl)c1 (centres undefined),inactive,
CCOCC(O)COc1ccc(NC(=O)CC[S+](C)C)cc1 (centres undefined),inactive,
Cc1ccc(CCn2c3c(c4cc(Cl)ccc42)CN(C)CC3)cn1,,-24.8%
COc1ccc2nc(NC(=O)Nc3ccccc3)sc2c1,,-6.22%
CN(C)[C@@H]1C(=O)C(C(=O)NCN2CCCC2)=C(O)[C@@]2(O)C(=O)C3=C(O)c4c(O)cccc4[C@@](C)(O)C3C[C@@H]12 (some centres undefined),,4.05%
CCN(CC)CCOc1ccc(/C(=C(\Cl)c2ccccc2)c2ccccc2)cc1,,-14.8%
Cc1c(Cn2ccnc2)c2ccccc2n1CCC(=O)O,,5.67%
CC1(C)CO[C@@H](CC(=O)O)CN1,,10.1%
CN1C(=O)CC(c2ccccc2)C1=O (centres undefined),,0.174%
C[C@@]12CCC[C@H]1[C@@H]1CC[C@H]3C[C@@H](O)CC[C@]3(C)[C@H]1CC2,,20.7%
O=C(O)CP(=O)(O)O,inactive,
CN(C)CC[C@@H](c1ccc(Cl)cc1)c1ccccn1,inactive,
Cc1ccc(Cl)c(OCC(O)CNC(C)(C)C)c1 (centres undefined),,0.747%
CCCCCCCCCCCC[N+](C)(C)Cc1ccccc1,,2.73%
Oc1cccc2[nH]ccc12,,8%
NC(N)=N/N=C/c1c(Cl)cccc1Cl,inactive,
CC(C)NC(=O)c1ccc(C=O)cc1,,0.696%
CCn1c(=O)c2c(nc(C=Cc3ccc(OC)c(OC)c3)n2C)n(CC)c1=O,,0.598%
Oc1ccc(Cl)cc1Sc1cc(Cl)ccc1O,,28.6%
O=c1ccc2ccccc2o1,,3.79%

SMILES,Potency,"activity change, negative = lower viability"
CCN(CC)CCOc1ccccc1C(=O)CCc1ccccc1,,-3.96%
Cc1cccc(C)c1NC(=O)C(C)N (centres undefined),inactive,
CC(=O)OCC(=O)Nc1cc(C#N)cc(NC(=O)COC(C)=O)c1Cl,,-1.03%
CNC(=O)Oc1ccc2c(c1)[C@]1(C)CCN(C)[C@@H]1N2C,inactive,
Cc1cc(C(C)(C)C)c(O)c(C)c1CC1=NCCN1,inactive,
C[C@]12C=CC(=O)C=C1CC[C@H]1[C@@H]3C[C@@H](O)[C@](O)(C(=O)CO)[C@@]3(C)C[C@H](O)[C@@]12F,inactive,
COc1cc([C@H]2Oc3cc([C@H]4Oc5cc(O)cc(O)c5C(=O)[C@@H]4O)ccc3O[C@@H]2CO)ccc1O,,6.17%
Cl/C(=C\n1cncn1)c1ccc(Cl)cc1Cl,,-38.8%
Cc1c(N(C)C)c(=O)n(-c2ccccc2)n1C,,-1.45%
CC1=C(C(=O)O)N2C(=O)[C@@H](NC(=O)[C@H](N)C3=CCC=CC3)[C@H]2SC1,inactive,
Cc1cc(=O)oc2cc(O)ccc12,inactive,
NC(=O)C(=O)N/N=C/c1ccc([N+](=O)[O-])o1,,-19.5%
CC(=O)[C@@]1(O)CC[C@H]2[C@@H]3C[C@H](C)C4=CC(=O)CC[C@]4(C)[C@H]3CC[C@@]21C,,0.143%
CC(=O)NC(Cc1ccccc1)C(=O)O (centres undefined),,-28.2%
CCC(C)(C)c1ccc(CC(C)CN2C[C@@H](C)O[C@@H](C)C2)cc1 (some centres undefined),inactive,
C=C1C(=C/C=C2\CCC[C@]3(C)[C@@H]([C@H](C)/C=C/[C@@H](O)C4CC4)CC[C@@H]23)C[C@@H](O)C[C@@H]1O,,31.8%
Cc1cc(NC(=O)C2=C(O)c3ccccc3S(=O)(=O)N2C)no1,,6.43%
CCOC(=O)OC(C)OC(=O)[C@@H]1N2C(=O)[C@@H](NC(=O)[C@H](N)c3ccccc3)[C@H]2SC1(C)C (some centres undefined),,-3.35%
Cc1cccc(CN2CCN(C(c3ccccc3)c3ccc(Cl)cc3)CC2)c1 (centres undefined),inactive,
Brc1c(NC2=NCCN2)ccc2nccnc12,inactive,
